The record followed here is PubChem BioAssay (EPA / NIEHS).

Structures are written as SMILES. Activity calls are given as the source filed them. How the source made its calls: active means hit-call score of the fitted dose curve at least 0.9, where 1 is the maximum; inactive means score below 0.9.

Test [1] in a line: ATG_GRE_CIS: Attagene CIS-FACTORIAL HepG2 Assay for human Glucocorticoid Response Elements (GRE) (AID 2282947). The settings on record: HepG2 GRE cis-reporter, Attagene multiplex mRNA; actives raise or lower the signal. In a few lines:
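Reporter transcripts read by RT-PCR with capillary electrophoresis fluorescence after a 24 h chemical exposure of HepG2 cells transiently transfected with multiple cis-element reporter units. Gain or loss fitted against DMSO.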

A short description of test [2]: ATG_ISRE_CIS: Attagene CIS-FACTORIAL HepG2 Assay for human Interferon Regulatory Factor 1 (IRF1) binding to an Interferon-Stimulated Response Element (ISRE) (AID 2282948). Conditions: HepG2 ISRE cis-reporter (Attagene), mRNA transcription readout; actives raise or lower the signal. In a few lines:
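Endogenous transcription factor activity read as reporter transcript abundance via RT-PCR and capillary electrophoresis. HepG2 cells transiently transfected, 24 h chemical exposure. Gain or loss fitted against DMSO baseline.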

Test [3] is described as follows: ATG_M_32_CIS: Attagene CIS-FACTORIAL HepG2 Assay for M32 Transcription Factor (Internal Marker) (AID 2282949).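 Further: background control marker of the multiplexed CIS panel rather than a real target.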 The settings on record: HepG2 Attagene cis-factorial M32 reporter, mRNA; actives raise or lower the signal. In a few lines: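 HepG2 transfectants (cis-regulated reporter transcription units) dosed 24 h. Reporter mRNA by RT-PCR plus CE, analysed as gain or loss relative to DMSO.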

Test [4] in a line: ATG_M_06_CIS: Attagene CIS-FACTORIAL HepG2 Assay for M06 Transcription Factor (Internal Marker) (AID 2282950). Conditions: HepG2 Attagene CIS-FACTORIAL M06 internal marker reporter; actives raise or lower the signal. In a few lines:
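Steps: transfect HepG2 with multiplexed cis-element reporter constructs; dose chemical 24 h; extract RNA with DNase treatment; reverse-transcribe, PCR-amplify, 6-FAM label, HpaI digest; separate fragments by capillary electrophoresis. Activity fitted both directions versus DMSO.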

Test [5] concerns the target Hypoxia-inducible factor 1-alpha (Homo sapiens) (UniProt Q16665). Description: ATG_HIF1a_CIS: Attagene CIS-FACTORIAL HepG2 Assay for human Hypoxia Inducible Factor 1 (HIF1A) (AID 2282951). The settings on record: HepG2 Attagene cis-factorial HIF1a reporter transcription; actives raise or lower the signal. In a few lines:
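Transient MRTU transfection of human HepG2 liver cells, 24 h compound treatment, then total RNA isolation, oligo(dT) reverse transcription, PCR amplification, fluorescent labelling and capillary electrophoresis of reporter fragments. Gain or loss relative to DMSO.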

Test [6] in a line: ATG_MRE_CIS: Attagene CIS-FACTORIAL HepG2 Assay for human Metal Responsive Element (MRE) (AID 2282954). The settings on record: HepG2 MRE cis-reporter transcription, Attagene multiplex; actives raise or lower the signal. In a few lines: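 Endogenous MRE-dependent transcription read as reporter mRNA in transiently transfected human HepG2 cells at 24 h. RNA reverse-transcribed, PCR-amplified, labelled and resolved by capillary electrophoresis; gain or loss relative to DMSO.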

A short description of test [7]: ATG_PBREM_CIS: Attagene CIS-FACTORIAL HepG2 Assay for human Phenobarbital-responsive Enhancer Module (PBREM) (AID 2282955). The settings on record: HepG2 PBREM cis-reporter, Attagene multiplexed transcription; actives raise or lower the signal. In a few lines:
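Endogenous transcription factors in human liver HepG2 cells drive a PBREM cis-element reporter, whose transcript level after 24 h treatment is quantified by RT-PCR with capillary electrophoresis; activity fitted in both directions against DMSO.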

Test [8] in a line: ATG_PXRE_CIS: Attagene CIS-FACTORIAL HepG2 Assay for human Pregnane X Receptor Element (PXRE) (AID 2282957). Conditions: HepG2 Attagene CIS-FACTORIAL PXRE reporter, mRNA; actives raise or lower the signal. In a few lines: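 Fluorescent capillary electrophoresis of amplified reporter cDNA gave the signal, collected 24 h after dosing HepG2 cells that held transfected cis-element reporter constructs.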

The nature of test [9]: ATG_PPRE_CIS: Attagene CIS-FACTORIAL HepG2 Assay for human Peroxisome Proliferator-activated Response Element (PPRE) (AID 2282958). Conditions: HepG2 PPRE cis-element reporter, Attagene transcription factor profiling; actives raise or lower the signal. In a few lines:
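HepG2, transient MRTU transfection (cis promoter elements, endogenous TFs). 24 h dosing. RNA → oligo(dT) RT → PCR → 6-FAM primer extension → HpaI digest → CE. Bidirectional fit vs DMSO.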

Test [10] can be described thus: ATG_RORE_CIS: Attagene CIS-FACTORIAL HepG2 Assay for human RAR-related Orphan Receptor Element (RORE) (AID 2282959). The settings on record: HepG2 Attagene cis-factorial RORE reporter, mRNA; actives raise or lower the signal. In a few lines: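 Transient MRTU transfection of human HepG2 liver cells (FuGene 6); 24 h compound exposure; TriZol RNA, oligo(dT) RT, PCR, FAM labeling, HpaI cut, CE fragment analysis. DMSO = negative control/baseline.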

A short description of test [11]: ATG_Sox_CIS: Attagene CIS-FACTORIAL HepG2 Assay for human SRY-box transcription factor (SOX) (AID 2282960). Conditions: HepG2 Attagene cis-factorial SOX reporter, mRNA; actives raise or lower the signal. In a few lines: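 Endogenous factor activity in human liver HepG2 cells carrying transfected cis-regulated reporter units. RNA taken 24 h post-dose, reverse-transcribed, PCR-amplified and sized by capillary electrophoresis. Gain or loss of signal fitted relative to DMSO.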

Test [12] deals with Transcription factor Sp1 (Homo sapiens) (UniProt P08047). Description: ATG_Sp1_CIS: Attagene CIS-FACTORIAL HepG2 Assay for human Specificity Protein 1 (Sp1) (AID 2282961). The settings on record: HepG2 Sp1 cis-reporter transcription, actives raise or lower the signal. In a few lines:
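Transient MRTU-transfected HepG2, 24 h compound exposure. Total RNA → oligo(dT) RT → PCR of reporter → 6-FAM primer extension → HpaI digest → CE. Endpoint fitted both directions vs DMSO.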

The nature of test [13]: ATG_SREBP_CIS: Attagene CIS-FACTORIAL HepG2 Assay for human Sterol Regulatory Element Binding (SREBP) (AID 2282962). Conditions: HepG2 Attagene cis-factorial SREBP reporter, mRNA; actives raise or lower the signal. In a few lines:
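Endogenous SREBP activity read as cis-element-driven reporter transcript in transiently transfected HepG2, 24 h post-dosing; quantified via RT-PCR plus capillary electrophoresis of fluorescent fragments. Gain or loss of signal fitted relative to DMSO baseline.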

Test [14] concerns the target Signal transducer and activator of transcription 3 (Homo sapiens) (UniProt P40763). Description: ATG_STAT3_CIS: Attagene CIS-FACTORIAL HepG2 Assay for human Signal Transducer and Activator of Transcription 3 (STAT3) (AID 2282963). Conditions: HepG2, Attagene cis-factorial STAT3 reporter transcription; actives raise or lower the signal. In a few lines:
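Readout is reporter transcript quantified by RT-PCR and capillary electrophoresis, with 6-FAM primer extension and HpaI digestion. Total RNA is taken 24 h after dosing transiently transfected HepG2 carrying cis-regulated reporter units. Bidirectional fit against DMSO.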

Test [15] is described as follows: ATG_TCF_b_cat_CIS: Attagene CIS-FACTORIAL HepG2 Assay for human T-Cell-Factor with beta-catenin (TCF/b-cat) (AID 2282965). Conditions: HepG2 TCF/beta-catenin cis-reporter transcription, actives raise or lower the signal. In a few lines:
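Endogenous transcription factor activity is captured through cis-promoter reporter constructs transiently introduced into human HepG2 liver cells. Induced reporter mRNA is measured after 24 h and fitted bidirectionally relative to DMSO.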

The nature of test [16]: ATG_TAL_CIS: Attagene CIS-FACTORIAL HepG2 Assay for human TAL Basal Promoter (AID 2282966).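 Further: background control endpoint measuring basal TAL promoter reporter mRNA not a specific factor.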 The settings on record: HepG2 Attagene cis-factorial TAL promoter reporter; actives raise or lower the signal. In a few lines:
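Transiently transfected HepG2 (cis-regulated reporter units), 24 h treatment, mRNA read by fluorescent CE after RT-PCR; bidirectional fit, DMSO baseline.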

The target in test [17] is Paired box protein Pax-6 (Homo sapiens) (UniProt P26367). In words: ATG_Pax6_CIS: Attagene CIS-FACTORIAL HepG2 Assay for human Paired Box 6 (PAX6) (AID 2282956). Conditions: HepG2 CIS-FACTORIAL PAX6 reporter transcription, RNA readout; actives raise or lower the signal. In a few lines:
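Read-out is reporter transcript level, measured by RT-PCR with fluorescent primer extension and capillary electrophoresis after 24 h dosing of transfected HepG2 cells. Activity in either direction fitted relative to DMSO control.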

Test [18] is described as follows: ATG_TA_CIS: Attagene CIS-FACTORIAL HepG2 Assay for human TA Basal Promoter (AID 2282964). Conditions: HepG2 Attagene CIS-factorial TA basal promoter reporter; actives raise or lower the signal. In a few lines: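 Steps: transfect HepG2 with MRTUs; dose 24 h; isolate RNA, DNase-treat, reverse-transcribe; PCR and FAM-label reporter cDNA; digest with HpaI 2h at 37 C; run capillary electrophoresis. Activity fitted both directions against DMSO.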

Test [19] has as its target Heat shock factor protein 1 (Homo sapiens) (UniProt Q00613). In words: ATG_HSE_CIS: Attagene CIS-FACTORIAL HepG2 Assay for human Heat Shock Transcription Factor 1 (HSE) (AID 2282953). Conditions: HepG2 HSE cis-reporter, Attagene RNA transcription; actives raise or lower the signal. In a few lines: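 Cells were transfected with cis-element-driven reporter constructs, dosed for 24 h, then total RNA was reverse-transcribed and reporter cDNA amplified, FAM-labelled and digested with HpaI. Fragments were resolved by capillary electrophoresis; gain or loss was fitted against DMSO.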

Chain of Signal transducer and activator of transcription 3 (Homo sapiens) (P40763 whole entry, looked up): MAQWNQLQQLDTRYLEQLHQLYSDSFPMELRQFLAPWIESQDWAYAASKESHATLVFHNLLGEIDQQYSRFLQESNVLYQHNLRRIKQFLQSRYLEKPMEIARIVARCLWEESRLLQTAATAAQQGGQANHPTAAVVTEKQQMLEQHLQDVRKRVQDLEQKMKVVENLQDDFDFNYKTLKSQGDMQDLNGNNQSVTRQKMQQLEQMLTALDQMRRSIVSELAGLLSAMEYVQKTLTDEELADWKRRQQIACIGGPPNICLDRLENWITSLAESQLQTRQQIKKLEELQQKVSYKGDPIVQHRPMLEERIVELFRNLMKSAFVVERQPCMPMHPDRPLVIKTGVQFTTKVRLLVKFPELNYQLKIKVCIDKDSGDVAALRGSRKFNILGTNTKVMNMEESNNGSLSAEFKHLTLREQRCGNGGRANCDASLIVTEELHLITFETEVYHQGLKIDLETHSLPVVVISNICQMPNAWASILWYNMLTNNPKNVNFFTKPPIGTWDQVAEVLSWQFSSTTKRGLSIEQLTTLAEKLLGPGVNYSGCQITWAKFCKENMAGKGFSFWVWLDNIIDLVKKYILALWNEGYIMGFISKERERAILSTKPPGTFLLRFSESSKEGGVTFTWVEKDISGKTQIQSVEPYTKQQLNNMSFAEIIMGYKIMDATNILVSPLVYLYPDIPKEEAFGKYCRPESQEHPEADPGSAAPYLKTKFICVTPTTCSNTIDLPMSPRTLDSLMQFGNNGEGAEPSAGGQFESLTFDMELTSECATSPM
Chain of Hypoxia-inducible factor 1-alpha (Homo sapiens) (Q16665 whole entry, looked up, the tested form may be a part): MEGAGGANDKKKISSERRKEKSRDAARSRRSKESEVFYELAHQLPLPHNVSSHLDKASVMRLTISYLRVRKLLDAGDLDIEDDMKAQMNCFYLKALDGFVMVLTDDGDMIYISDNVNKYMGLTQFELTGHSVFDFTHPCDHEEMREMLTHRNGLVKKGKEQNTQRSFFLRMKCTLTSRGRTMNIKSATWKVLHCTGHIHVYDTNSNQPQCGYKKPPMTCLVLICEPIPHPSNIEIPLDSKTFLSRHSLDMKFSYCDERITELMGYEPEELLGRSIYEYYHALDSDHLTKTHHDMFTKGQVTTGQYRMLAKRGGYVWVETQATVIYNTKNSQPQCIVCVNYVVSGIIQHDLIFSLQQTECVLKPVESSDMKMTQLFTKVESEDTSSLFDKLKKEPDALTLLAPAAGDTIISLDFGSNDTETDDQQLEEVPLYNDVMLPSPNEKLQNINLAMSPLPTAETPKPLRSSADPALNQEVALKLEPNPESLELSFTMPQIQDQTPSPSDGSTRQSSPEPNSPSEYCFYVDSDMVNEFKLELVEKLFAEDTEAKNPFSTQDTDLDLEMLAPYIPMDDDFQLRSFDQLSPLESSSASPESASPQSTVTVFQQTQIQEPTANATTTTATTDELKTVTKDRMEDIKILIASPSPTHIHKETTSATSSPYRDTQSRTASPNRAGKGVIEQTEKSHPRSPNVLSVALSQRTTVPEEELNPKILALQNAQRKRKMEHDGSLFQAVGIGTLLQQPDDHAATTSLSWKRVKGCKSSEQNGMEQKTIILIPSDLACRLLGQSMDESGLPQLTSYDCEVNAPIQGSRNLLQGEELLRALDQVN
Chain of Paired box protein Pax-6 (Homo sapiens) (P26367 whole entry, looked up): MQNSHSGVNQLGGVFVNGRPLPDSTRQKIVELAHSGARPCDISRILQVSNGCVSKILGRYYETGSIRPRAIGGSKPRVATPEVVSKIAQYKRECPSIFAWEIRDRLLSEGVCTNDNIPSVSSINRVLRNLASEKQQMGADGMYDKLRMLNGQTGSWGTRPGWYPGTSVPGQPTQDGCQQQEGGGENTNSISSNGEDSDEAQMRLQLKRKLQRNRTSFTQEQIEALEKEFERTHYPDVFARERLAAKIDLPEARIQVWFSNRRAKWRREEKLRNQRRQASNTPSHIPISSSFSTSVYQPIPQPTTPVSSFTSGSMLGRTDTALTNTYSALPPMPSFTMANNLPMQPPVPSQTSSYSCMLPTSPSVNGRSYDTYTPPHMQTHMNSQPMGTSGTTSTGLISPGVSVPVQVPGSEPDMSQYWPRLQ
Chain of Transcription factor Sp1 (Homo sapiens) (P08047 whole entry, looked up): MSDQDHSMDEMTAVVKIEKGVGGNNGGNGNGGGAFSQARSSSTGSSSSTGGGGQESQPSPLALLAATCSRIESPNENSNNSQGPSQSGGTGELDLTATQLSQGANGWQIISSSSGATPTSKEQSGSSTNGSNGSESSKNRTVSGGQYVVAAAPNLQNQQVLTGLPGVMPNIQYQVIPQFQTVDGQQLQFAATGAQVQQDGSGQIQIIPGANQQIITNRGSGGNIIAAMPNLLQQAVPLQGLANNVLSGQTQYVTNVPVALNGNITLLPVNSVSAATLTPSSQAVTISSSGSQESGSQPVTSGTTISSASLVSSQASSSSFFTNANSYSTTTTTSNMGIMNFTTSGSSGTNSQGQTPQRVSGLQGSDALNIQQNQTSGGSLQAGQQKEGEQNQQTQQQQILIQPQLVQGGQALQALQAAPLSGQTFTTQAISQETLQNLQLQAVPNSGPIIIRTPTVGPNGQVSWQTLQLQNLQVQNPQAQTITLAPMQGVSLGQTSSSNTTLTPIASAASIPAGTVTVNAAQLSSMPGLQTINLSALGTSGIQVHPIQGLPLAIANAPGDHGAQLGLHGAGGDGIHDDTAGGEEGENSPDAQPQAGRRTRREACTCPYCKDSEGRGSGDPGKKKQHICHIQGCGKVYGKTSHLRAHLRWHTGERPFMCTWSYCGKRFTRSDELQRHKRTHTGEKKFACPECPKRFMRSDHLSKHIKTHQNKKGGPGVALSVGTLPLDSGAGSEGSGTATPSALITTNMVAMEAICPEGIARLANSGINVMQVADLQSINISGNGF
Chain of Heat shock factor protein 1 (Homo sapiens) (Q00613 whole entry, looked up, the tested form may be a part): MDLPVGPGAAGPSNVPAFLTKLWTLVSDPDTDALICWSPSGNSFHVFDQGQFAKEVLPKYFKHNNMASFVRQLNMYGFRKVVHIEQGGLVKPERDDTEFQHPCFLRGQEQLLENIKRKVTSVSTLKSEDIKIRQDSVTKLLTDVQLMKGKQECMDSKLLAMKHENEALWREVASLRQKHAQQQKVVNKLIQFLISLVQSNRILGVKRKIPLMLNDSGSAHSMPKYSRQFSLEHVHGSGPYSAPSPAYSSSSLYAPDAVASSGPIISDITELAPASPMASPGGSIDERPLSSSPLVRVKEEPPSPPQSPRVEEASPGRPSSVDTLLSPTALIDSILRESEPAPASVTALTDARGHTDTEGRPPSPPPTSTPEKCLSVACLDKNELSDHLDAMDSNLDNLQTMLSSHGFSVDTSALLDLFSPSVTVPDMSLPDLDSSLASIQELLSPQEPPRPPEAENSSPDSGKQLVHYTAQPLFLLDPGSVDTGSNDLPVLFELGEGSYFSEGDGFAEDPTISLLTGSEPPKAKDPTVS

Take `O=C(Cl)C(F)(F)C(F)(F)C(F)(F)C(=O)Cl`: the compound was classed as inactive in test [1], in [2], in test [3], in [4], in test [5] and in [6]. The outcome in [7], in test [8], in [9], in test [10], in test [11] and in [12] was inactive. Moreover, the compound was classed as inactive in [13], in test [14], in [15] and in [16].
Turning to `OCc1ccccc1`, the call in test [1], in test [2], in [3], in [4], in [5] and in test [6] was inactive. For the same compound, the result in test [7], in test [17], in test [8], in test [10], in test [11] and in test [12] was inactive. Further, the call in test [13], in [14], in [18], in [15] and in test [16] was inactive.
`CCCCOC(=O)c1ccccc1`: the result in [1], in test [2], in [3], in test [4], in [5] and in test [6] was inactive. The compound was called inactive in [17], in test [8], in [9], in test [10], in test [11] and in [12]. In addition, the call in test [13], in [14], in [18], in test [15] and in test [16] was inactive.
As a reminder, the AC50 is the concentration at which the activity in the assay is half-maximal. Consider `c1ccc(C(O[C@@H]2CCCN(CCc3ccc4c(c3)OCO4)C2)c2ccccc2)cc1`, for which the compound was classed as inactive in test [1], in [2], in test [3], in test [4], in [9] and in test [10]. The compound was classed as inactive in [11], in test [12], in test [14], in [15] and in test [16]. For the same compound, the AC50 in test [5] was 47.1 µM (active); in test [19], 55 µM (active); in test [6], 33 µM (active); in test [8], 0.514 µM (active); in test [13], 10.7 µM (active).
As for `CCCCCCCC/C=C\CCCCCCCC(=O)OC[C@@H](O)[C@H]1OC[C@H](O)[C@H]1O`, the result in test [1], in test [2], in test [3], in test [4], in [5] and in test [19] was inactive. In addition, the call in test [6], in test [17], in test [9], in test [10], in test [11] and in test [12] was inactive. In addition, the outcome in [13], in test [14], in test [18], in test [15] and in test [16] was inactive. Also, the AC50 in test [8] was 71.7 µM (active).
Consider `CCCCCCOC(=O)CC(CC(=O)OCCCCCC)(OC(=O)CCC)C(=O)OCCCCCC`, for which the compound was classed as inactive in test [1], in [2], in [3], in test [4], in test [5] and in test [19]. The result in test [6], in test [7], in test [17], in test [9], in test [10] and in test [11] was inactive. The result in test [12], in test [13], in test [14], in [15] and in test [16] was inactive. The AC50 in [8] was 0.922 µM (active).
For the compound `CCCCCCCC1CCC(=O)O1` (stereo not given), the compound was classed as inactive in test [1], in test [2], in test [3], in [4], in test [5] and in test [6]. The outcome in test [7], in test [17], in test [8], in test [9], in test [10] and in test [11] was inactive. For the same compound, the compound was called inactive in test [12], in [13], in test [14], in [15] and in test [16].
For `CC1(C)C(=O)N(Cl)C(=O)N1Cl`, the call in test [1], in [2], in test [3], in test [4], in test [5] and in [19] was inactive. Also, the result in [6], in [17], in [8], in [10], in test [11] and in [12] was inactive. Moreover, the call in [13], in test [14], in [15] and in [16] was inactive.
